# Screens from PubChem.
# PrP UTR inh = inhibition of PrP 5' UTR reporter expression. cell-based PrP 5' UTR mRNA reporter, plate reader. inhibition, % (concentration not given with the values). actives 0.35% (n = 340,000). AID 488862; in the data active = inhibition above about 52%; note: 0 = median of the neutral control wells
# Rv3671c protease = inhibitors of M. tuberculosis serine protease Rv3671c | inhibition, % at 5.96 µM | actives 0.048% (n = 320,000) | AID 2606; in the data active = inhibition above about 38%;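 note: extracellular domain of Rv3671c used as enzyme; 0% = enzyme with DMSO and 100% = no enzyme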
# Mtb betalactam = beta-lactam sensitization of Mtb H37Rv. M. tuberculosis H37Rv growth with meropenem, percent inhibition. inhibition, % at 25 µM. actives 0.27% (n = 330,000). AID 434955;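 note: growth measured after seven days incubation then overnight dye step; 0% = bacteria only wells and 100% = bacteria with antibiotic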
# FadD28 FP inh = blocks FadD28 binding to the bisubstrate probe | fluorescence polarization | inhibition, % at 12.5 µM | actives 0.22% (n = 360,000) | AID 588549; in the data active = inhibition above about 8.5%, passing the limit was not always enough
# Mtb UGM inh = inhibitors of M. tuberculosis UDP-galactopyranose mutase | purified UGM, fluorescence polarization probe displacement | actives 0.06% (n = 320,000) | P9WIQ1 | inhibition, % at 10 µM; in the data active = inhibition above about 10%, passing the limit was not always enough
# Target sequence (P9WIQ1 whole entry, looked up): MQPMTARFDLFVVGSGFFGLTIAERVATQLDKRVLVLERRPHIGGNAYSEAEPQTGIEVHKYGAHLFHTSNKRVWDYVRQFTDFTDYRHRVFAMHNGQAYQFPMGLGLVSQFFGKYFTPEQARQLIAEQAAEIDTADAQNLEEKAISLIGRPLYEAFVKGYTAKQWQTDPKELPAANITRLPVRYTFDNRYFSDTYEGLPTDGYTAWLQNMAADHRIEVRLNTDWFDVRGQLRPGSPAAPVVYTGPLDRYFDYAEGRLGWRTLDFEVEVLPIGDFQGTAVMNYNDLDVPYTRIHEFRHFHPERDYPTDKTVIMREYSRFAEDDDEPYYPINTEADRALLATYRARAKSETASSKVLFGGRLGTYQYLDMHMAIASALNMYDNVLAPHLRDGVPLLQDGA
# Vc quorum ag-1 = quorum light induction in luxS cqsA deficient V. cholerae; activation, % at 18.7 µM; actives 0.16% (n = 350,000); V. cholerae BH1578 lux reporter, luminescence, 6 h; in the data active = activation mostly above about 9.7%, no sharp cut-off
# Vc quorum ag-2 = quorum light induction in BH1578 reporter strain; shares compounds with Vc quorum ag-1; V. cholerae BH1578 lux reporter, luminescence, 6 h; 620 tested, under 10 active; activation, % at 50 µM; AID 602243
# Active calls of the source: *; i = inactive; nt = no result shown; + = active, no number. Most compounds without a hit are left out; they make up all but 0.76% or so of the library. Unless noted, the rule behind the calls is not given here.
SMILES,PrP UTR inh,Rv3671c protease,Mtb betalactam,FadD28 FP inh,Mtb UGM inh,Vc quorum ag-1,Vc quorum ag-2
CN(CC(=O)Nc1c(Cl)cccc1Cl)C(=O)c1n[nH]c2ccccc12,-11,3,-3,-5,nt,19,0
COc1ccc(-c2nnn(CC(=O)c3ccc4c(c3)OCCO4)n2)cc1OC,-29,0,-4,5,-4,5.6*,0
Cc1cc(=O)[nH]c(SCC(=O)N2CCCC2)n1,-9,5,-2,0,0,i,nt
CC(C)(C)c1ccc(C(=O)O)c(C(=O)c2ccccc2)c1,-4,-1,9,2,-1,i,nt
Cc1ccc(OCC(=O)NC2CCS(=O)(=O)C2)c([N+](=O)[O-])n1 (stereo not drawn),-16,0,3,-1,-1,12,0
O=C1CCC(=O)c2ccc3c4c(ccc1c24)CC3,-12,nt,nt,-1,nt,3,nt
CC12CCC(=O)N1C(C(=O)Nc1cc(C(F)(F)F)ccc1N1CCOCC1)CS2 (stereo not drawn),-11,-4,-2,-1,2,1,nt
O=Cc1cccc2ccc3cccc(C(=O)O)c3c12,4,2,28,-1,1,1,nt
Cc1ccc(S(=O)(=O)N(C)c2nc3ccccc3[nH]c2=S)cc1,-21,-4,-13,-1,-1,i,nt
O=[N+]([O-])c1ccc(N2CCOCC2)c2c1no[n+]2[O-],nt,nt,nt,3,nt,35*,1
O=C(CSc1nnc2ccccn12)c1ccc2c(c1)OCCO2,-30,-4,-9,-2,0,+,i
COc1cc(OC)c(OC)cc1CNC(C)C(O)c1ccccc1 (stereo not drawn),-12,8,-6,-2,-1,18,0
O=C(c1cccc(S(=O)(=O)N2CCc3ccccc32)c1)N1CCOCC1,-33,-6,-11,0,-1,288*,0
Cc1ccc(N(C(C)C(=O)N2CCCCC2)S(C)(=O)=O)cc1C (stereo not drawn),-33,-4,-2,0,-2,25*,0
CCN(C[C@H]1N[C@@](C)(C(=O)OC)[C@H]2C(=O)N(Cc3ccccc3)C(=O)[C@@H]12)C(=O)Nc1ccc(C)cc1,-33,4,-1,-2,0,i,nt
O=C1C=C(c2ccc(Oc3ccccc3)cc2)C[C@@H](c2ccc(F)cc2)C1,-8,-9,42,-1,-4,0,nt
Cc1ccc(-c2nc3ccc(Br)cn3c2Cc2cccc(F)c2)cc1,nt,nt,nt,-1,nt,nt,nt
CCOc1ccc(CNC(=O)Cn2c(=O)c3cccn3c3ccccc32)cc1,-6,3,6,-2,1,25*,0
CCn1nnnc1SCC(=O)c1ccc2c(c1)OCCO2,-56,6,-15,2,2,+,i
COc1ccc(C(=O)COC(=O)/C=C/c2ccccc2)cc1,1,6,-1,-1,0,i,nt
O=C(/C=C/c1ccc(OCCCF)cc1)NCc1ccc(Cl)cc1,-34,-6,1,-3,-1,39*,5
Cc1ccccc1OCCSc1nc2ncnc(N)c2[nH]1,-7,0,-1,-1,0,-1,nt
Cc1ccccc1C1CC(c2cccs2)Nc2nnnn21 (stereo not drawn),11,7,7,-5,nt,0,nt
CC(=O)OCC(=O)[C@@]12OC(C)(C)O[C@@H]1CC1C3C[C@H](F)C4=CC(=O)C=CC4(C)[C@@]3(F)C(O)CC12C (stereo partly drawn),-13,4,3,0,3,i,nt
CCCS(=O)(=O)N1CCCC(C(=O)NCCCN(C)Cc2ccccc2)C1 (stereo not drawn),-17,-11,-3,-2,2,17*,0
SMILES,PrP UTR inh,Rv3671c protease,Mtb betalactam,FadD28 FP inh,Mtb UGM inh,Vc quorum ag-1,Vc quorum ag-2
CC(C#N)On1c(SC(C)C#N)nc2ccccc2c1=O (stereo not drawn),-2,1,4,-1,-1,12,1
COc1ccc(OC)c(NC(=O)Nc2cccc(Cn3cccn3)c2)c1,-32,-2,8,-5,0,12,0
CCCOc1cc(C)c(S(=O)(=O)NCCOC)cc1C,-43,-7,-6,-2,1,14,0
CCN1C(=O)CCN(C2CCCC2)c2nc(Nc3ccc(C(=O)NC4CCN(C)CC4)cc3OC)ncc21,-19,nt,nt,1,nt,i,nt
CN(C(=O)CSc1nnc(-c2ccccc2F)n1N)C1CCCCC1,-15,-3,-4,-4,-2,i,nt
O=C(O)COc1ccc(Br)cc1CP(=O)(c1ccccc1)c1ccccc1,-24,8,-9,-2,-2,0,nt
CC(=O)NC(C)(c1ccccc1)c1nc(-c2ccc(S(C)(=O)=O)cc2)cs1 (stereo not drawn),nt,nt,nt,0,nt,0,nt
O=c1c2ccccc2nnn1CSc1nnc(-c2cccnc2)n1-c1ccccc1F,-79,1,-21,0,2,12,0
O=C(NCc1ccccc1)C1CCCN(S(=O)(=O)c2cccnc2)C1 (stereo not drawn),-6,3,-5,-1,1,25,0
CC(=O)Nc1nn(C)c2nc3cc(C)ccc3cc12,-24,-7,-2,-3,1,0,nt
CCCS(=O)(=O)N1CCCC(C(=O)NCCCN(C)c2ccccc2)C1 (stereo not drawn),-25,0,-9,-5,-2,17*,0
Cc1ccc(S(=O)(=O)N(C)c2nonc2C)cc1,-15,8,-13,-4,-1,12,0
Cc1ccc(C(=O)NCCNC(=O)c2ccco2)cc1C,-37,-6,-1,-4,2,0,nt
COc1ccc(-n2c(COc3ccccc3)nnc2SCc2ccc(C#N)cc2)cc1,-15,-4,1,-5,1,12,0
CCCCOCC(O)CN1CCN(C(C)=O)CC1 (stereo not drawn),-16,4,-5,-3,2,12,2
CC(C)(C)C(=O)N1CCN(c2nc3ccccc3o2)CC1,-15,-1,5,-4,7,0,nt
CCOC(=O)[C@H]1[C@H]2COc3cc(OC)ccc3[C@@H]2N2C(=O)CN(Cc3ccc(OC)cc3)C(=O)[C@@]12C,29,5,-8,-3,0,i,nt
Cc1ccc(S(=O)(=O)N(C)c2ccc(OCC(=O)N3CCCCC3)cc2)cc1,3,-30,3,-19,-2,12,2
CN(CC(=O)Nc1ccc(F)c(F)c1F)C(=O)C1CCC1,-13,-4,-7,-1,1,25*,3
CCN(CC)S(=O)(=O)c1cccc(C(=O)OCC(=O)C23CC4CC(CC(C4)C2)C3)c1,-9,-3,4,-2,5,14,1
O=C(NCC(F)(F)F)Nc1ncccn1,-2,-2,-1,-4,-2,15*,2
